Most compounds without a hit are left out; they make up all but 21% or so of the library.
Pf growth 96h – P. falciparum growth inhibition at 96 hour, primary screen for plastid delayed-death inhibitors; P. falciparum luciferase reporter growth, 96 h; AID 504834; 320,000 compounds, 6.9% hits; Potency, µM (doses to about 28.7 µM), inactives show at the highest dose activity change, negative = inhibition, actives largely listed as inhibitors; further: potency means the concentration at half of the fitted maximal effect; on the % scale 0 is the no-effect control and ±100 the full control effect
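Plates of compound plus infected erythrocytes (2% hematocrit, 0.05% parasitemia final) incubate 96 hours, 37 C, 5% CO2. Detection reagent added; reduced luminescence from the parasites' luciferase reporter flags inhibition.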
Cycloheximide cs – counter-screen for Shiga toxin inhibitors: cycloheximide protein synthesis inhibition. cell reporter, cycloheximide protein synthesis inhibition counterscreen. max response, %. 300,000 compounds, 12% hits; in the data active means max response mostly above about 13%, no sharp cut-off; inactive means mostly below about 14%; further: read at 38.3 µM for the half of the compounds with a filed dose; 0% is about no effect
Pf growth 48h – inhibits P. falciparum growth in the first generation, 48 h; P. falciparum luciferase growth in erythrocytes, 48 h; Potency, µM (titrated, usually from 28.7 µM), without a hit: at the top dose activity change, negative = inhibition, hits mostly inhibitors; 310,000 compounds, 5.9% hits; AID 504832; further: potency means the concentration at half of the fitted maximal effect; on the % scale 0 is the no-effect control and ±100 the full control effect
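Growth was read as firefly luciferase luminescence after a 48 h, 37 C, 5% CO2 exposure of compounds to reporter-bearing P. falciparum cultures (0.1% parasitemia, 2% hematocrit final) in Albumax-supplemented RPMI 1640.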
Shiga toxin inh – inhibitors of Shiga toxin in Vero cells; Vero cells, Shiga toxin protein synthesis inhibition reporter; inhibition, % at 38.7 µM; 290,000 compounds, 9.2% hits; AID 2315; in the data active means inhibition mostly above about 28%, no sharp cut-off; inactive means mostly below about 43%; further: 0% is about no effect
Starred values were filed as active, the others as inactive; i = inactive; ? = inconclusive; . = no result shown. Unless noted, the call rests on the fitted dose curve; in most records, active means well fitted inhibition curve with a large enough effect; inconclusive means small, poorly fitted or top-dose-only effect, or another doubt; inactive means no such curve, though single readings can be large or run the other way.

SMILES | Pf growth 96h | Cycloheximide cs | Pf growth 48h | Shiga toxin inh
CCN(CC)C(=O)COc1coc(CN2CCN(c3ccc(F)cc3)CC2)cc1=O | ? | -3 | 9% | -8
C=C1c2cccc(O)c2C(O)=C2C(=O)[C@]3(O)C(O)=C(C(N)=O)C(=O)[C@@H](N(C)C)[C@@H]3[C@@H](O)[C@H]12 | 0.47µM* | -3 | ? | -2
CC(=O)c1ccc(N(C(=O)c2ccco2)C(C(=O)NC2CCCC2)c2cccs2)cc1 (stereo not given) | ? | 29* | ? | 26
COc1cccc(-c2csc(N3CCN(C(=S)Nc4ccccc4C)CC3)n2)c1 | -2% | 18* | -30% | 49*
Cn1c(Cn2c(=O)sc3ccccc32)nnc1SCc1ccccc1F | 12µM* | -5 | . | -10
COc1cc(C(=O)NNC(=O)CN2C(=O)NC(C)(c3ccc(C)cc3)C2=O)cc(OC)c1OC (stereo not given) | -25% | . | ? | .
Cc1ccc(-c2noc(-c3cc4ccccc4oc3=O)n2)cc1 | 140% | 25* | 5% | 42
Cc1ccc(NCc2ccc(O)c3ncccc23)cc1 | 16% | 16* | -17% | 18
COc1ccc(N2CCN(c3ncccn3)CC2)cc1 | . | 24* | 81% | 152*
CCc1ccccc1NC(=O)CN(C)C(=O)CSc1nc2cc(Cl)ccc2s1 | ? | -4 | 17% | 12
O=C(Nc1ccccn1)c1csc2c1CCCC2 | ? | 49* | 58% | 84*
Cc1cc(C(C)(C)C)cc(C)c1S(=O)(=O)N1CC(=O)Nc2ccccc21 | ? | -1 | ? | 21
O=C(Nc1ncccc1O)c1ccc2c(c1)OCO2 | 4.1µM* | . | 9.3µM* | .
CCOc1ccc(CN(C)C(=O)CCc2ccc(S(=O)(=O)N3CCCCCC3)cc2)cc1 | ? | . | 13µM* | .
Cc1ccc(SCCc2cc[n+](CC(=O)c3ccccc3)cc2)cc1 | ? | 51* | 75% | 125*
O=C(NCc1ccccn1)c1cc(-c2ccccc2Cl)nc2ccccc12 | ? | -5 | 9.3µM* | -13
COCCCN1C(=O)c2ccc(C(=O)N3CCN(c4ccccc4OC)CC3)cc2C1=O | 59% | -2 | 0% | 10
CSCCC(NC(=O)c1ccccc1Cl)C(=O)N1CC(C)OC(C)C1 (stereo not given) | -22% | . | ? | .
O=C(COc1ccc2oc(-c3ccccc3)cc(=O)c2c1)NCc1ccco1 | 11% | 25* | 3% | 58
O=C(CCCn1c(=S)[nH]c2ccsc2c1=O)Nc1ccc2c(c1)OCCO2 | -10% | 39* | 113% | 98*
COc1ccc(C2C(C#N)=C(N)N3C(=C2C#N)Sc2ccccc23)cc1 (stereo not given) | -4% | 20* | 10% | 43
Cc1csc(=O)n1CC(=O)OCC(=O)Nc1ccc(Cl)cc1F | 20% | . | 1% | .
CC(OC(=O)c1ccc2c(=O)n3c(nc2c1)CCC3)C(=O)Nc1ccc(C(N)=O)cc1 (stereo not given) | 2% | . | 45% | .
CNC(=O)C1CC(=O)N(Cc2ccccc2)C(=Nc2ccc(OC)cc2)S1 (stereo not given) | -23% | 2 | ? | -4
CCN(CC)S(=O)(=O)c1cc(C(=O)Oc2cccc(-c3cnc4ccccc4n3)c2)ccc1Br | . | 61* | 273% | 65*
SMILES | Pf growth 96h | Cycloheximide cs | Pf growth 48h | Shiga toxin inh
N#CC1=C(N)NC(SCc2ccc(F)cc2)=C(C#N)C12CCCCC2 | ? | 1 | ? | -14
CCn1cc(Cl)c(C(=O)Nc2nccs2)n1 | 81% | 33* | 76% | 32*
O=S(=O)(c1cc(-c2nc3ccccc3s2)ccc1Cl)N1CCOCC1 | -9% | -2 | ? | -18
Cc1cccc(C(=O)NCC(=O)NCC2COc3ccccc3O2)c1 (stereo not given) | 16% | . | ? | .
C/C=C(\C)CN1CCCC(CO)(Cc2ccccc2)C1 (stereo not given) | 46% | -2 | 17% | 9
O=c1c(Cc2ccc(Cl)cc2Cl)c(O)ccn1Cc1ccc(Cl)cc1 | ? | -2 | 4.1µM* | 13
CCC(CO)Oc1cc(NCc2ccccc2Cl)c2ncn(C(C)C)c2c1 (stereo not given) | ? | . | 3.3µM* | .
COC(=O)c1cc(O)c(OCc2ccccc2)c(O)c1 | 26% | 18* | -21% | 15
C=CCn1c(SCC(=O)Nc2ccc(-c3nc4ccc(C)cc4s3)cc2)nnc1-c1ccccc1 | 176% | 42* | 207% | 84*
CC(=O)Nc1ccccc1C(=O)C(=O)Nc1cccc(C(=O)N2CCC3(CC2)OCCO3)c1 | 1.9µM* | -1 | 8% | -12
Cc1nc2ncccn2c1-c1csc(NCc2ccco2)n1 | 1% | 11 | ? | 9
CC(C)(C)c1cc(OC(=O)c2ccncc2)ccc1O | ? | -2 | 2% | -4
COc1ccc([N+](=O)[O-])cc1NC(=O)C(C)OC(=O)Cn1[nH]c(=O)c2ccccc2c1=O (stereo not given) | 23% | . | 35% | .
Cc1cc(C)cc(NC(=O)C2CCN(C(=O)c3cccs3)CC2)c1 | 1% | 3 | -4% | -6
O=C(CN(C(=O)c1ccccc1Cl)C1CCCCC1)Nc1ccc(Cl)c([N+](=O)[O-])c1 | 31% | -3 | 13µM* | -4
COC(=O)/C(=N/Nc1ccccc1OC)N1CCCc2ccccc21 | ? | 15 | ? | 36
CCOC(=O)N1CCC(N2C(=O)c3ccccc3C2Nc2cc(Cl)c(OC)cc2OC)CC1 (stereo not given) | ? | -3 | 13µM* | -15
COc1cc(C(=O)NNC(=O)CNC(=O)c2ccc(Br)o2)cc(OC)c1OC | 32% | -6 | 14% | -4
CC(=O)Nc1cccc(NC(=O)Nc2ccc(F)cc2F)c1 | 40% | 10 | 3% | 31
CCOCC(=O)N1CCc2ccccc21 | . | 1 | 13% | 17
Cc1nn(-c2ccccc2)c(Cl)c1C(=O)Nc1ccc(N2CCOCC2)cc1 | -8% | -3 | -13% | -6
CNCc1ccc(OCc2ccccc2)c(OC)c1 | 7% | 28* | 14% | 27
CSCC[C@H](NC(=O)C(C)Oc1ccc(Cl)cc1)c1nc2ccccc2[nH]1 (stereo not given in full) | 6.6µM* | -3 | ? | 20
O=C(Nc1ccc(N2CCOCC2)c(Cl)c1)c1ccccc1F | . | 35* | 94% | 109*
Cc1ccc(-n2ncc3c2CC(C)(C)CC3NC(=O)c2ccccn2)cc1 (stereo not given) | 15µM* | 21* | -19% | -2
SMILES | Pf growth 96h | Cycloheximide cs | Pf growth 48h | Shiga toxin inh
COc1cc(OC)c(-c2cc(C(=O)O)ccc2OC)c(OC)c1 | -9% | -5 | 1% | -9
COc1ccc(-c2cccc(C(=O)Nc3ccc(OC)c(OC)c3)c2)cc1 | ? | -3 | -6% | 20
CCOc1ccccc1NC(=O)c1cc(CC(C)C)oc1C | -10% | 2 | 10µM* | 9
O=C(CN(C(=O)c1csnn1)c1ccc2c(c1)OCCO2)NCc1ccc(F)cc1 | -13% | 1 | 50% | 40
CCN1C(=O)/C(=C2/Sc3ccccc3N2CC)SC1=S | ? | -2 | 8% | .
CC(OC(=O)C1CCCC1)C(=O)Nc1ncc(Cl)cc1Cl (stereo not given) | 15% | . | ? | .
Clc1ccc(-c2c[n+]3c(n2-c2ccccc2)SCC3)cc1 | 0.17µM* | -1 | 1.2µM* | 6
Cc1ccc(-c2[nH]c3ccccc3c2SCCNC(=O)c2cc3ccccc3oc2=O)cc1 | 5.9µM* | -2 | ? | -20
CCNC(=S)N/N=C/c1ccc(OCc2ccc(C(=O)OC)cc2)cc1 | 26% | -2 | 22% | -3
CC1CCCN(C(C(=O)NC2CCCCC2)c2cc3c(cc2[N+](=O)[O-])OCO3)C1 (stereo not given) | 1% | 53* | ? | 108*
C#CC1(O)CC(C)N(C)C(C)C1 (stereo not given) | 32% | -4 | 8% | -9
O=C(NCCCN1CCOCC1)c1cccnc1SCc1ccccc1Cl | 4% | 11 | -20% | 15
CC12CCC(c3nnc(SCc4ccc(Cl)cc4)nc31)C2(C)C (stereo not given) | 4.1µM* | -1 | -12% | 13
